# Over roughly 33,000 sequences, “e-score” has its median near -0.05; the highest 2% begin near 0.38. The list comes from a sample in which the highest values are over-represented; it also holds similar and randomly drawn sequences.
# Molecular target: T1, SIX1-Q177R homeodomain (human, UniProt Q15475 108-198, Q177R)
# T1 sequence: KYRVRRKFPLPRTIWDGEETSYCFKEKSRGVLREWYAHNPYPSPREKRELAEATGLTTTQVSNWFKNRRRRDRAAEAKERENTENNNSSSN
# Assay: universal protein binding microarray; Universal all-10-mer PBM (8x60K, AMADID 030236), 300 nM GST-tagged protein, Alexa Fluor 488 anti-GST; buffer, salt, pH and temperature not stated (as in Berger); high values mean tight binding
# Settings: protein: ivt; tags: N-terminal GST; dsDNA, one strand shown
# How it was run: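 GST-tagged homeodomains were made by in vitro transcription/translation and quantified by anti-GST western blot against a recombinant GST standard curve. They were applied in duplicate at 300 nM final concentration to universal 'all 10-mer' protein binding microarrays (8×60K format). Binding was quantified as 8-mer E-scores with the Universal PBM Analysis Suite.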
row,Sequence,binding signal [E-score]
1,AACGGACA,0.278 ± 0.00733
2,CGTGTGAG,0.276 ± 0.0289
3,ACCCCGCC,0.271 ± 0.018
4,CCCGGTCG,0.212 ± 0.00566
5,GGTGTACA,0.4817 ± 0.00156
6,CACCTGAG,0.183 ± 0.0139
7,CCCTTAAC,0.152 ± 0.0479
8,CGCATTAC,0.204 ± 0.0114
9,ACACGTAT,0.388 ± 0.00574
10,ACTGGATC,0.155 ± 0.0197
11,CACTCGGC,0.237 ± 0.0125
12,CCCCCCCG,0.218 ± 0.0264
13,ACGATAGT,0.157 ± 0.0172
14,CACTGGTA,0.3128 ± 0.00191
15,CACACAGG,0.182 ± 0.0584
16,ATCGACAC,0.436 ± 0.0239
17,ACCAGAGT,0.16 ± 0.0333
18,AATAAACA,0.218 ± 0.0334
19,CAACCCCA,0.173 ± 0.00554
20,CGTGTCAA,0.409 ± 0.00885
21,CACCCTGA,0.339 ± 0.0238
22,CATGTGTC,0.19 ± 0.0338

row,Sequence,binding signal [E-score]
1,CCCCATAG,0.209 ± 0.0311
2,CACTAATG,0.164 ± 0.0232
3,GTTTAAAC,0.3445 ± 0.00099
4,CAACACGC,0.363 ± 0.0087
5,CAAACTAG,0.152 ± 0.0273
6,CGGTATCA,0.312 ± 0.00867
7,ATACACGC,0.396 ± 0.0178
8,GGTGATAC,0.313 ± 0.00834
9,TAGTATCA,0.221 ± 0.0229
10,AGAGTGTC,0.412 ± 0.00919
11,ACCCTCCA,0.175 ± 0.00491
12,ACCATGGG,0.162 ± 0.0492
13,CCCACGGA,0.161 ± 0.00447
14,CCCCACCG,0.228 ± 0.054
15,AGGGGGTA,0.358 ± 0.00366
16,AACACGCT,0.379 ± 0.00919
17,CAGGTACA,0.187 ± 0.0255
18,ACACCTAA,0.4446 ± 0.00441
19,CTACACGA,0.388 ± 0.00636
20,CGAGTACC,0.168 ± 0.00651
21,TGATACCA,0.325 ± 0.0116
22,TAGGTACA,0.179 ± 0.00841

row,Sequence,binding signal [E-score]
1,ATGCCAAG,0.162 ± 0.0414
2,CGACCCCG,0.255 ± 0.0544
3,GTGTTCAA,0.3855 ± 0.00337
4,CGACACTA,0.41 ± 0.00325
5,CCTGCACC,0.16 ± 0.00461
6,ATCGACTC,0.201 ± 0.019
7,ACACACCG,0.428 ± 0.0122
8,ACCGGTGC,0.238 ± 0.0365
9,CGCGACAC,0.4355 ± 0.00314
10,CCCAGACA,0.16 ± 0.0032
11,AACACGGG,0.432 ± 0.00733
12,CACCCCCG,0.325 ± 0.0496
13,ACACGACA,0.404 ± 0.00581
14,CACCACTC,0.322 ± 0.00333
15,GCGGGGGA,0.157 ± 0.00972
16,CTAGTACA,0.245 ± 0.0089
17,AGACGGTG,0.23 ± 0.0191
18,GTGTGTTA,0.298 ± 0.00829
19,CGTGTGCA,0.202 ± 0.0212
20,GATCCCCC,0.368 ± 0.0192
21,GGGTGTCA,0.4915 ± 0.00277
22,CGGAACAC,0.411 ± 0.0112

row,Sequence,binding signal [E-score]
1,ACCCCTTG,0.237 ± 0.00827
2,GTCCGACA,0.217 ± 0.042
3,GGGTGATA,0.218 ± 0.0149
4,AGTGTTTC,0.299 ± 0.0238
5,CAACACTG,0.323 ± 0.00702
6,AGGTATAA,0.17 ± 0.0346
7,CACACAAC,0.153 ± 0.0694
8,ACACGAAT,0.31 ± 0.00916
9,GGCTACGA,0.196 ± 0.00863
10,CGACACAC,0.345 ± 0.0318
11,ACACCAAG,0.455 ± 0.0109
12,CGAGTCAC,0.196 ± 0.0324
13,CGCGTGTC,0.414 ± 0.00637
14,GTGTACAC,0.4741 ± 0.00152
15,GGGGTCAC,0.29 ± 0.0253
16,ACCCCCGA,0.298 ± 0.0252
17,CACCAGAC,0.338 ± 0.00569
18,AAGGGTGT,0.4645 ± 0.00313
19,GTGGGACA,0.171 ± 0.0189
20,ACACCATG,0.4696 ± 0.00232
21,GAGTGTGC,0.184 ± 0.00494
22,CGGTGACA,0.248 ± 0.0377

row,Sequence,binding signal [E-score]
1,AATAGACA,0.187 ± 0.00716
2,CCGCCACA,0.282 ± 0.0124
3,CCAACACA,0.163 ± 0.0809
4,ACGCACCG,0.177 ± 0.0273
5,CCCACCAC,0.158 ± 0.0233
6,CACGCATC,0.168 ± 0.00731
7,TACACAAA,0.247 ± 0.0503
8,GGAGACAC,0.397 ± 0.0125
9,GGGATGTA,0.159 ± 0.0364
10,AGAGTCAT,0.1867 ± 0.000552
11,GGTCGTAC,0.224 ± 0.0297
12,AGGGTGTG,0.4 ± 0.015
13,CTCCGACA,0.175 ± 0.075
14,GTGTTTTA,0.361 ± 0.026
15,AGACACGG,0.377 ± 0.019
16,CGAAGTAC,0.174 ± 0.00912
17,CACGAAAA,0.157 ± 0.0159
18,CCCACACC,0.39 ± 0.0401
19,ATGGAGTC,0.232 ± 0.0246
20,ACACTCCG,0.3884 ± 0.00235
21,ACCACCCT,0.183 ± 0.0205
22,TGGAAACA,0.223 ± 0.0152
